Data on one sequence can be found in paper PMC7862700, “An all-to-all approach to the identification of sequence-specific readers for epigenetic DNA modifications on cytosine”.

Experiment in all cases: DAPPL (digital affinity profiling via proximity ligation, sequencing); 10 mM Tris-HCl pH 7.5, 50 mM NaCl, 1 mM DTT, 4% glycerol, room temperature, 30 min; GST-TFs on glutathione beads, 16-mer random dsDNA library, 0.1% formaldehyde crosslink after washing; high values mean tight binding
One assay has as its target T1, FLI1 (Homo sapiens, UniProt Q01543 1-452).
T1 sequence: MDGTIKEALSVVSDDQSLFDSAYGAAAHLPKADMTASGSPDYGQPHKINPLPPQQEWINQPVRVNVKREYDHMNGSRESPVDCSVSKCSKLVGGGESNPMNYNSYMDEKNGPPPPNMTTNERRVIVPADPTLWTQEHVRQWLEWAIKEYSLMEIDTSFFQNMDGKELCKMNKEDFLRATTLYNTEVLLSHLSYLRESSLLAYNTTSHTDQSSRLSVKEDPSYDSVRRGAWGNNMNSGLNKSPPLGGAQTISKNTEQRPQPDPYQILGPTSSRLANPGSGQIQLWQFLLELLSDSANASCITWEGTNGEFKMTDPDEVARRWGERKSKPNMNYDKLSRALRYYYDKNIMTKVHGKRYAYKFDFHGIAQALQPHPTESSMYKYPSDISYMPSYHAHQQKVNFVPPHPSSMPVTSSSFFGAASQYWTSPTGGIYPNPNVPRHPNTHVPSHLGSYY
As to conditions: protein: recombinant; tags: N-terminal GST; dsDNA, one strand shown. The method in brief:
(§1)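 Sequencing on an Illumina NextSeq500 followed washing, crosslinking with 0.1% formaldehyde, proximity ligation (BsaI/T4 ligase, 1 h, 37 °C) and PCR amplification of pools that had been incubated for 30 min at room temperature with 200 nmole of a random double-stranded 16-mer DNA library in Tris/NaCl/DTT/glycerol buffer. Each pool held DNA-barcoded human transcription factors, expressed in yeast as GST fusions and captured on glutathione beads, plus a tag-only sample. Binding signal is a hexamer's read frequency for a factor divided by its frequency in the tag-only sample.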

The target of the next assay is T2, ELK1 (Homo sapiens, UniProt P19419 1-428).
T2 sequence: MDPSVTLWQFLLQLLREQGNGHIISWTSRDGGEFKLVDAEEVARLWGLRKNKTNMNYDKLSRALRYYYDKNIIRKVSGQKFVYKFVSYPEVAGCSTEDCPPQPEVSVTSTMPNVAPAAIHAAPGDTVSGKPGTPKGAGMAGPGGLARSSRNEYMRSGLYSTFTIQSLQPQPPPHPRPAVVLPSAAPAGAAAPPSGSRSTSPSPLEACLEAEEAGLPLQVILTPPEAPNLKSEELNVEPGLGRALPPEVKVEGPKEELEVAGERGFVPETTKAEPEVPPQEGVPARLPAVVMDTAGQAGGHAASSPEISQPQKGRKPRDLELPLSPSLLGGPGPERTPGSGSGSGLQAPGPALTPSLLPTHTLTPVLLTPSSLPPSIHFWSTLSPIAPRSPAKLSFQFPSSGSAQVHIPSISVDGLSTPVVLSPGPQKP
As to conditions: protein: recombinant; tags: N-terminal GST; dsDNA, one strand shown. The method in brief: as §1

The next assay deals with T3, GABPA (Homo sapiens, UniProt Q06546 1-454).
T3 sequence: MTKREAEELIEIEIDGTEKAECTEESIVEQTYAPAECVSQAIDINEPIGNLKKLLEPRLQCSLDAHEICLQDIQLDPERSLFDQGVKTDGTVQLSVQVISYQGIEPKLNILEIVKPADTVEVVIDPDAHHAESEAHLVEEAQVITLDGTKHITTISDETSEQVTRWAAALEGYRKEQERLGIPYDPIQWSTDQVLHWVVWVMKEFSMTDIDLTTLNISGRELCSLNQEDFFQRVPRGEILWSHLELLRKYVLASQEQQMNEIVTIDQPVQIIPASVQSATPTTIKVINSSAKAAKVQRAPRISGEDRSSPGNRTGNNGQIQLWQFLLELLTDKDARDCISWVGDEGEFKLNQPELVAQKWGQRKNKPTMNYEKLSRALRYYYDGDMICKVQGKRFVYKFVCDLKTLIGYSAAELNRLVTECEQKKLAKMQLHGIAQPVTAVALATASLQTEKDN
Particulars: protein: recombinant; tags: N-terminal GST; dsDNA, one strand shown. In outline:
as §1

The target in the next assay is T4, ERG (Homo sapiens, UniProt P11308 1-479).
T4 sequence: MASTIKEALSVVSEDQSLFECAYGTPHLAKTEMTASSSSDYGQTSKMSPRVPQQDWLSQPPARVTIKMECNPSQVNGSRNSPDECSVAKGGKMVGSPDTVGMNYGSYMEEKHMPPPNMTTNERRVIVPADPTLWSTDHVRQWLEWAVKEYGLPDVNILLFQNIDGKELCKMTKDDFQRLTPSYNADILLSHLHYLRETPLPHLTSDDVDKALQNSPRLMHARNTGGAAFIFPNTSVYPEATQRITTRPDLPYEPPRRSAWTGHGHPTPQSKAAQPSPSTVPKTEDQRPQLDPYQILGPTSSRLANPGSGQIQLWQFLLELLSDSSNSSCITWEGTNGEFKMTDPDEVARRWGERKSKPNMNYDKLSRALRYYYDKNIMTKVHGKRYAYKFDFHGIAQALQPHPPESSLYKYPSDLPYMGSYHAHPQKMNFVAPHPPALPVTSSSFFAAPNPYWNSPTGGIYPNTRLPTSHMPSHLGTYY
As to conditions: protein: recombinant; tags: N-terminal GST; dsDNA, one strand shown. In outline:
as §1

The target of a further assay is ELF1 (Homo sapiens, UniProt P32519 1-619). Particulars: protein: recombinant; tags: N-terminal GST; dsDNA, one strand shown. The method in brief: as §1
Chain of ELF1 (P32519 whole entry): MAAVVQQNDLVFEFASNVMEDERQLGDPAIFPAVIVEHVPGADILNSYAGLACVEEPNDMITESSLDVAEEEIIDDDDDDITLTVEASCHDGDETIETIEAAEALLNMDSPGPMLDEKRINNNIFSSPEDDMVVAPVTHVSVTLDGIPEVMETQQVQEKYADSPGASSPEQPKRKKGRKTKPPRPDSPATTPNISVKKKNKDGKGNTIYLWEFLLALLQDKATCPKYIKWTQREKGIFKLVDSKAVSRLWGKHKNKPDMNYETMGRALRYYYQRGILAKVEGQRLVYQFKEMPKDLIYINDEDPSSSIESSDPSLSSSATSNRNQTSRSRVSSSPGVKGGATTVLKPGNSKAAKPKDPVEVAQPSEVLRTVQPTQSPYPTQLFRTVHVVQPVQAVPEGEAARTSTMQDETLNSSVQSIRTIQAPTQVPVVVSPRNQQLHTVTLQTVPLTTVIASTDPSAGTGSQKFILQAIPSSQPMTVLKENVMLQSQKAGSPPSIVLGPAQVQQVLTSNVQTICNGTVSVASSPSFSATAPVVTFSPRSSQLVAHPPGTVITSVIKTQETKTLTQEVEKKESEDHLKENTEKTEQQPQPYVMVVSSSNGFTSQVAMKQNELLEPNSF
The target in another assay is T5, EHF (Homo sapiens, UniProt Q9NZC4 1-300).
T5 sequence: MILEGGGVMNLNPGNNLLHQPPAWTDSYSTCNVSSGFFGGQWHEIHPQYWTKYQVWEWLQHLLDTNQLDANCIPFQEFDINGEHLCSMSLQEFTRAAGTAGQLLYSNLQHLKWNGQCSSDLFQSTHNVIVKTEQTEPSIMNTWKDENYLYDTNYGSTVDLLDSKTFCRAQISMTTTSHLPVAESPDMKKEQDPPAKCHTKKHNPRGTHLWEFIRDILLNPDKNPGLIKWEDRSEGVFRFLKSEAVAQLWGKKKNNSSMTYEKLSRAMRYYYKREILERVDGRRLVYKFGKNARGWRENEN
Particulars: protein: recombinant; tags: N-terminal GST; dsDNA, one strand shown. In outline:
as §1

In another assay the target is SPI1 (Homo sapiens, UniProt P17947 1-270). As to conditions: protein: recombinant; tags: N-terminal GST; dsDNA, one strand shown. In outline:
as §1

In a further assay the target is T6, ELK3 (Homo sapiens, UniProt P41970 1-407).
T6 sequence: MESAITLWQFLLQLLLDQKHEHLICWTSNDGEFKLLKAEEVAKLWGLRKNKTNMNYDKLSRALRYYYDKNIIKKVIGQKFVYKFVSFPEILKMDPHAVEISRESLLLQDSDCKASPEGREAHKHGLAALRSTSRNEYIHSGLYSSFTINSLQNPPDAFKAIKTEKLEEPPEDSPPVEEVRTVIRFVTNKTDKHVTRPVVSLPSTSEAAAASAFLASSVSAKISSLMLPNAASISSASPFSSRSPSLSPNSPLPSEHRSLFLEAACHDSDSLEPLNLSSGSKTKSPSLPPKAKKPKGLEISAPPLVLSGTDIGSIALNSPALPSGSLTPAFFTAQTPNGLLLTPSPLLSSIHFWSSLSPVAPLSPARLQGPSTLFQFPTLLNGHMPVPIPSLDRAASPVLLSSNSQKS
As to conditions: protein: recombinant; tags: N-terminal GST; dsDNA, one strand shown. In outline:
as §1

For another assay, the target named is T7, FEV (Homo sapiens, UniProt Q99581 1-238).
T7 sequence: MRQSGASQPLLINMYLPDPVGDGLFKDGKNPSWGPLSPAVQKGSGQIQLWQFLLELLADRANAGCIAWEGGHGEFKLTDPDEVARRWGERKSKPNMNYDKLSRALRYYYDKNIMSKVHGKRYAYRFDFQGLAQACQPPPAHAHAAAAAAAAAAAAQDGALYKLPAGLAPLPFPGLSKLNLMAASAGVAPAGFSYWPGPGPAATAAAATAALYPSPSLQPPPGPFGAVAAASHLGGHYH
Particulars: protein: recombinant; tags: N-terminal GST; dsDNA, one strand shown. In outline:
as §1

A further assay has as its target ETV5 (Homo sapiens, UniProt P41161 1-510). Particulars: protein: recombinant; tags: N-terminal GST; dsDNA, one strand shown. The method in brief:
as §1

The next assay has as its target HSF1 (Homo sapiens, UniProt Q00613 1-529). As to conditions: protein: recombinant; tags: N-terminal GST; chain copies: 3; dsDNA, one strand shown. The method in brief:
as §1

The next assay deals with T8, SPIC (Homo sapiens, UniProt Q8N5J4 1-248).
T8 sequence: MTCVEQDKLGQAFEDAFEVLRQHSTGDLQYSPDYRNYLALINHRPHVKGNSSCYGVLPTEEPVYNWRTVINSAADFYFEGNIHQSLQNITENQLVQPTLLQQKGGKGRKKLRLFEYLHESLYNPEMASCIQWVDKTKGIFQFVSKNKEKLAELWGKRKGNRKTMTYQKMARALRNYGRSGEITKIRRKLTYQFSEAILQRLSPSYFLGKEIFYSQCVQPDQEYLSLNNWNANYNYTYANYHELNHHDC
As to conditions: protein: recombinant; tags: N-terminal GST; dsDNA, one strand shown. In outline: as §1

The target in another assay is ELF4 (Homo sapiens, UniProt Q99607 1-663). Particulars: protein: recombinant; tags: N-terminal GST; dsDNA, one strand shown. In outline:
as §1

Another assay deals with T9, ELK4 (Homo sapiens, UniProt P28324-2 1-405).
T9 sequence: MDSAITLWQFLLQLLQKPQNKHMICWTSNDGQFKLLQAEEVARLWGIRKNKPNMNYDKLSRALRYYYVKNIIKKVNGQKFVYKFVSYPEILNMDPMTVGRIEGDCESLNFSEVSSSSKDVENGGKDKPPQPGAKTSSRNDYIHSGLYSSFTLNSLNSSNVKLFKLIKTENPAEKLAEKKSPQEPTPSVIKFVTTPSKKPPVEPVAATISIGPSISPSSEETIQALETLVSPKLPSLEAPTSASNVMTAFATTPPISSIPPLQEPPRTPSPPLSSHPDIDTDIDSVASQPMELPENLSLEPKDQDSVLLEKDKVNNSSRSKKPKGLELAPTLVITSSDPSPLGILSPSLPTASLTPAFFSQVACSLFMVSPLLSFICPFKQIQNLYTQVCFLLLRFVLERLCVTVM
As to conditions: protein: recombinant; tags: N-terminal GST; dsDNA, one strand shown. In outline:
as §1

The target of the next assay is T10, ETV2 (Homo sapiens, UniProt O00321 1-342).
T10 sequence: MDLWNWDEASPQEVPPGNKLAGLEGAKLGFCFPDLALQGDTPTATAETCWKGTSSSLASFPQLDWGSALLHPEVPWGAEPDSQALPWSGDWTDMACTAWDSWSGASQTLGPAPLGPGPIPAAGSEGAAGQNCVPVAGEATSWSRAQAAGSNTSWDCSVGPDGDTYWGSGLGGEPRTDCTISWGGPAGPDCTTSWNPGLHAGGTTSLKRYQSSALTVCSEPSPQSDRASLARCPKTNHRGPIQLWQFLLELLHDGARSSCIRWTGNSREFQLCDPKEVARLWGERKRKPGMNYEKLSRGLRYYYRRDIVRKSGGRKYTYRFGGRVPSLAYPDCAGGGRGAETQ
As to conditions: protein: recombinant; tags: N-terminal GST; dsDNA, one strand shown. The method in brief:
as §1

For the next assay, the target named is T11, ELF3 (Homo sapiens, UniProt P78545 1-371).
T11 sequence: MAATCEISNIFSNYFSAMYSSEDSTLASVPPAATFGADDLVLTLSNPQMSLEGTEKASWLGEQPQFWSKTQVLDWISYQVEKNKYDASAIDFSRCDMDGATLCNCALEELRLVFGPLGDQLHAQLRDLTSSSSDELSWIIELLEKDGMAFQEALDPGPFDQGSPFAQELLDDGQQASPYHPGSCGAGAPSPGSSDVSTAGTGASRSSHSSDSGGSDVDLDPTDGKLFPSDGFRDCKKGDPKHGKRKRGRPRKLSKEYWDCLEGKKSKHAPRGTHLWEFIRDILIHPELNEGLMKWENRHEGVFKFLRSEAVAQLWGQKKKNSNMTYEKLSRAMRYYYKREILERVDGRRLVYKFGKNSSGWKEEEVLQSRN
Particulars: protein: recombinant; tags: N-terminal GST; dsDNA, one strand shown. In outline:
as §1

The next assay concerns the target CRX (Homo sapiens, UniProt O43186 1-299). As to conditions: protein: recombinant; tags: N-terminal GST; dsDNA, one strand shown. In outline: as §1

Chain of ELF4 (Q99607 whole entry): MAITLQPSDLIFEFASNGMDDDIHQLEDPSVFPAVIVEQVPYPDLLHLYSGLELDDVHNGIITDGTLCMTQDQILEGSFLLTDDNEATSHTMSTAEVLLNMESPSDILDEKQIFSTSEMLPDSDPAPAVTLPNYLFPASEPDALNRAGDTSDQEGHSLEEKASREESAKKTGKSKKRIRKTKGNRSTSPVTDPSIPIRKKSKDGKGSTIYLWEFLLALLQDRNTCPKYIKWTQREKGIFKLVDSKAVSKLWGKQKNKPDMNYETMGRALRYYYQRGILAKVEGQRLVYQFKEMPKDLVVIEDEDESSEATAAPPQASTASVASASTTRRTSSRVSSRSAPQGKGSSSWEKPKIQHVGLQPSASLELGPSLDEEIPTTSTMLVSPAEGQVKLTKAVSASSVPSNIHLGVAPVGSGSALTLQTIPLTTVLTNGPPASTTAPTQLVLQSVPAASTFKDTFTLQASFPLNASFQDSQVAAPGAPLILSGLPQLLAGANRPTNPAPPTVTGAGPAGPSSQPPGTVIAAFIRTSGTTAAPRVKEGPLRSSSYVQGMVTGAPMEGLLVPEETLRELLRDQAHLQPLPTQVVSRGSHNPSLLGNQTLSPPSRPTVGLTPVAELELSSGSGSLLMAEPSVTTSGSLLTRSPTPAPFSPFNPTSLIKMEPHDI
Chain of ETV5 (P41161 whole entry): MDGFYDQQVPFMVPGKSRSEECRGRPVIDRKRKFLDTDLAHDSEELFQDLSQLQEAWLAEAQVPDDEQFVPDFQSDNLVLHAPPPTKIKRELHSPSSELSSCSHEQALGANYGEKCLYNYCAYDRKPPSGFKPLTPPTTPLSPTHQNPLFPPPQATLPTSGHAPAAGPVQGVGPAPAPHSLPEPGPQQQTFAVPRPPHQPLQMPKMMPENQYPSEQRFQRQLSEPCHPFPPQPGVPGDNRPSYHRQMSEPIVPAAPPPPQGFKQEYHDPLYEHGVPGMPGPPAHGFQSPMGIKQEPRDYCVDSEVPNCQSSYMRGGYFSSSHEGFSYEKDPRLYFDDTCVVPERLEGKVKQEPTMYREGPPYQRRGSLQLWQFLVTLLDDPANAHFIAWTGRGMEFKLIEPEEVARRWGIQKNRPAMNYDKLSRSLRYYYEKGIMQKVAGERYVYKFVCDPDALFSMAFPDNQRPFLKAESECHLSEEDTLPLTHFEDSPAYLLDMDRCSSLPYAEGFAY
Chain of CRX (O43186 whole entry): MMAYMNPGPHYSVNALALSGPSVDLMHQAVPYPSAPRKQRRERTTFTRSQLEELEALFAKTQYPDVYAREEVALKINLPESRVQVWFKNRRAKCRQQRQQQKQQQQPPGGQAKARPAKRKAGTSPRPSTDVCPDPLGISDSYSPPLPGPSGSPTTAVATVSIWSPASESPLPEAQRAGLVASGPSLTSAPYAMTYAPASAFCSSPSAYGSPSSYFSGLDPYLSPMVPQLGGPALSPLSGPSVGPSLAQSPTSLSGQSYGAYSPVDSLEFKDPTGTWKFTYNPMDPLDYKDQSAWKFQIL
Chain of HSF1 (Q00613 whole entry): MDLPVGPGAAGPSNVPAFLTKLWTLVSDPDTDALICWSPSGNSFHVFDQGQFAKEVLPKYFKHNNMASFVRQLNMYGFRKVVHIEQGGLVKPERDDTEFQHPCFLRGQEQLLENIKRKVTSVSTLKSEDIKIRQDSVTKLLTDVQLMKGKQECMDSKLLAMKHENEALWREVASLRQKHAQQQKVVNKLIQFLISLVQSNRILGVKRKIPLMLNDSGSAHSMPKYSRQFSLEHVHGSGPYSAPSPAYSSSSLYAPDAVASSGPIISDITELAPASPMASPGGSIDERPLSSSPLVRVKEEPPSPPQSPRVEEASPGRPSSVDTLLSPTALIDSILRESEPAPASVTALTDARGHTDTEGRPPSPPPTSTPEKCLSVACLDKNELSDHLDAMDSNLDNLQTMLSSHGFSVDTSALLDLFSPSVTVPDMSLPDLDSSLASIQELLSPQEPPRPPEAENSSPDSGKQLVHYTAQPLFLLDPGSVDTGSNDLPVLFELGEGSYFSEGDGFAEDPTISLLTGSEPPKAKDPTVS

Regarding TAGAAT, the binding signal in the assay with FLI1 was 1.1 fold enrichment (6-mer frequency, TF over GST control); with ELK1 it was 1.06 fold enrichment (6-mer frequency, TF over GST control); in the assay with GABPA, 1.03 fold enrichment (6-mer frequency, TF over GST control); in the assay with ERG, 1.03 fold enrichment (6-mer frequency, TF over GST control); in the assay with ELF1 it was 1.1 fold enrichment (6-mer frequency, TF over GST control); with EHF, 1.01 fold enrichment (6-mer frequency, TF over GST control). Also, the binding signal with SPI1 is 1.15 fold enrichment (6-mer frequency, TF over GST control); with ELK3, 1.15 fold enrichment (6-mer frequency, TF over GST control); with FEV, 1.04 fold enrichment (6-mer frequency, TF over GST control); with ETV5, 1.03 fold enrichment (6-mer frequency, TF over GST control); with HSF1 it was 3.07 fold enrichment (6-mer frequency, TF over GST control); with SPIC it was 1.04 fold enrichment (6-mer frequency, TF over GST control). The binding signal in the assay with ELF4 is 1.13 fold enrichment (6-mer frequency, TF over GST control); with ELK4, 1.14 fold enrichment (6-mer frequency, TF over GST control); with ETV2, 1.06 fold enrichment (6-mer frequency, TF over GST control); with ELF3, 1.19 fold enrichment (6-mer frequency, TF over GST control); with CRX it was 1.83 fold enrichment (6-mer frequency, TF over GST control).
